# Test results: paper PMC7862700, “An all-to-all approach to the identification of sequence-specific readers for epigenetic DNA modifications on cytosine”
# Assays:
# Test in all cases: DAPPL (digital affinity profiling via proximity ligation, sequencing); 10 mM Tris-HCl pH 7.5, 50 mM NaCl, 1 mM DTT, 4% glycerol, room temperature, 30 min; GST-TFs on glutathione beads, 16-mer random dsDNA library, 0.1% formaldehyde crosslink after washing; high values mean tight binding
# FLI1 = molecular target: T1, FLI1 (Homo sapiens, UniProt Q01543 1-452); details: protein: recombinant; tags: N-terminal GST; dsDNA, one strand shown
# T1 sequence: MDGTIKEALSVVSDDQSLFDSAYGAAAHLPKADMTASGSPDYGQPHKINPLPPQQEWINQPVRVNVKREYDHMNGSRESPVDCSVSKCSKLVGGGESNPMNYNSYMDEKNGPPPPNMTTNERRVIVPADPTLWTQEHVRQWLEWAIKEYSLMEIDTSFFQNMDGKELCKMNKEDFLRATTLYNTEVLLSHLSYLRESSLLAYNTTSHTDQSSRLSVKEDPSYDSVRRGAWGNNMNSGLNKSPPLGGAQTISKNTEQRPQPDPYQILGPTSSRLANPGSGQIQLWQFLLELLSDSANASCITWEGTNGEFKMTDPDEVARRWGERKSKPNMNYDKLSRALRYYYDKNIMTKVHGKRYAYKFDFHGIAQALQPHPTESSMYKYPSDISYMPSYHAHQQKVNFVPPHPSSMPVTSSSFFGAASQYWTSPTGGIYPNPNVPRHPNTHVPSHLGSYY
# In short: (§1)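 GST fusions of human transcription factors were expressed in yeast and captured with glutathione beads. Once given DNA barcodes and pooled alongside a tag-only sample, they were incubated for 30 min at room temperature with 200 nmole of a random double-stranded 16-mer DNA library in Tris/NaCl/DTT/glycerol buffer, then washed, crosslinked (0.1% formaldehyde), proximity-ligated, PCR-amplified and sequenced on an Illumina NextSeq500. The binding signal of each hexamer is its read frequency for a factor divided by its frequency for the tag-only sample.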
# ELK1 = molecular target: T2, ELK1 (Homo sapiens, UniProt P19419 1-428); details: protein: recombinant; tags: N-terminal GST; dsDNA, one strand shown
# T2 sequence: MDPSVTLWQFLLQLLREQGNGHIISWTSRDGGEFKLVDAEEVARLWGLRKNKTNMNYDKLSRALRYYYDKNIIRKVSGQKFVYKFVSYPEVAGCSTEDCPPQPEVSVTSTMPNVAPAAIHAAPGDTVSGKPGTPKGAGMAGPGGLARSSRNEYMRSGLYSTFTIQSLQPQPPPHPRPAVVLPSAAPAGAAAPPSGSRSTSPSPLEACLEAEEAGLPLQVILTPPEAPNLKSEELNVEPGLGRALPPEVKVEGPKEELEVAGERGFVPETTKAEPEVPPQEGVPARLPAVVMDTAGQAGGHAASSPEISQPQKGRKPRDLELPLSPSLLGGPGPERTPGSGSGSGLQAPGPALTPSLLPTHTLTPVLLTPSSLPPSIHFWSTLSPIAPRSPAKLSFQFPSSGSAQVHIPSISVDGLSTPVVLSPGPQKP
# In short: as §1
# GABPA = molecular target: T3, GABPA (Homo sapiens, UniProt Q06546 1-454); details: protein: recombinant; tags: N-terminal GST; dsDNA, one strand shown
# T3 sequence: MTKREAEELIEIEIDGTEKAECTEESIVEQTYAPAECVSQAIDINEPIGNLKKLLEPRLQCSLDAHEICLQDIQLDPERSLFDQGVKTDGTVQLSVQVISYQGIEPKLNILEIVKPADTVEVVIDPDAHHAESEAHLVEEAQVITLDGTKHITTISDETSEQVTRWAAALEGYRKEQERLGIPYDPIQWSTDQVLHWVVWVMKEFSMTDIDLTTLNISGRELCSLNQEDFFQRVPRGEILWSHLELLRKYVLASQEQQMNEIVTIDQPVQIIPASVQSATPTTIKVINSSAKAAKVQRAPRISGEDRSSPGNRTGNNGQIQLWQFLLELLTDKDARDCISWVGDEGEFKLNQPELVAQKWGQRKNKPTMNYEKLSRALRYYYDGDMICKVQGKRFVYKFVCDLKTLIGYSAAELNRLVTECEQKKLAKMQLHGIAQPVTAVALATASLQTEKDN
# In short: as §1
# ERG = molecular target: T4, ERG (Homo sapiens, UniProt P11308 1-479); details: protein: recombinant; tags: N-terminal GST; dsDNA, one strand shown
# T4 sequence: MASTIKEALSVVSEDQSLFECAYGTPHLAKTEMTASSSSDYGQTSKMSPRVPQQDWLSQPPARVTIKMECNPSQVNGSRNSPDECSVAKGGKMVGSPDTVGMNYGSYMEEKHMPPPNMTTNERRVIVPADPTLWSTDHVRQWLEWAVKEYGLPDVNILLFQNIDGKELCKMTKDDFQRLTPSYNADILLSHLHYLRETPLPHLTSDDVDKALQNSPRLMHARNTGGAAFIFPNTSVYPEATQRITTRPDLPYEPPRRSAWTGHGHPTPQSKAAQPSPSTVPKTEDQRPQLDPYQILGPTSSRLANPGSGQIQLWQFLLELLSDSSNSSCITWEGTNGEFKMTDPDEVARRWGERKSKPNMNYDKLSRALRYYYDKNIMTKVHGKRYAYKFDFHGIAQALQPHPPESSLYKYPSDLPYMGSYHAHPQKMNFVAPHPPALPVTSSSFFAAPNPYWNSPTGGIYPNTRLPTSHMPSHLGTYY
# In short: as §1
# ELF1 = ELF1 (Homo sapiens, UniProt P32519 1-619); details: protein: recombinant; tags: N-terminal GST; dsDNA, one strand shown
# Chain of ELF1 (P32519 whole entry): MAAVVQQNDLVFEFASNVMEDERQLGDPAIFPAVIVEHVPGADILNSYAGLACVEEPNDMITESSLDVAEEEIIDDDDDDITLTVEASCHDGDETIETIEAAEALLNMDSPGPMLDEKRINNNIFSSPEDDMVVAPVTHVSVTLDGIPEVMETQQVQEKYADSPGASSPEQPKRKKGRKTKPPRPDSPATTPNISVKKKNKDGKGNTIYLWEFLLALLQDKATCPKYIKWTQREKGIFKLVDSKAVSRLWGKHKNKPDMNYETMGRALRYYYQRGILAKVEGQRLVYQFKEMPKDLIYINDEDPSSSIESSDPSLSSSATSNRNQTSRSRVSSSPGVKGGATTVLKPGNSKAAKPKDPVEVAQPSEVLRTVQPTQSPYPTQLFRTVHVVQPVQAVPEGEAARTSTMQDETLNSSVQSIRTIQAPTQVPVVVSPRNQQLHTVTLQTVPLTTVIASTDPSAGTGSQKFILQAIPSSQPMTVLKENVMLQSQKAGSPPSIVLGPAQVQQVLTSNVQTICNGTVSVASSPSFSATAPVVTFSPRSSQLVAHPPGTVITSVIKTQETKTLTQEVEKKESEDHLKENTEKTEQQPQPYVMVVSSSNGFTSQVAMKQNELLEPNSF
# In short: as §1
# EHF = molecular target: T5, EHF (Homo sapiens, UniProt Q9NZC4 1-300); details: protein: recombinant; tags: N-terminal GST; dsDNA, one strand shown
# T5 sequence: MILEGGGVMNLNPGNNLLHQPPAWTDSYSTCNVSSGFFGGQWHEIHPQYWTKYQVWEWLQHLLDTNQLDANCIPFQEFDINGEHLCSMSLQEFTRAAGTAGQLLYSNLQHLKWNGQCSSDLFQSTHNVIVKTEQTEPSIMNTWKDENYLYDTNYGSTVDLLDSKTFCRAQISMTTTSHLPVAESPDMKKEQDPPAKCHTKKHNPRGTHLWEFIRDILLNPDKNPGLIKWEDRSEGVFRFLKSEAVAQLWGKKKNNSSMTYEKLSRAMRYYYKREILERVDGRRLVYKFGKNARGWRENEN
# In short: as §1
# SPI1 = SPI1 (Homo sapiens, UniProt P17947 1-270); details: protein: recombinant; tags: N-terminal GST; dsDNA, one strand shown
# In short: as §1
# SPIB = SPIB (Homo sapiens, UniProt Q01892 1-262); details: protein: recombinant; tags: N-terminal GST; dsDNA, one strand shown
# Chain of SPIB (Q01892 whole entry): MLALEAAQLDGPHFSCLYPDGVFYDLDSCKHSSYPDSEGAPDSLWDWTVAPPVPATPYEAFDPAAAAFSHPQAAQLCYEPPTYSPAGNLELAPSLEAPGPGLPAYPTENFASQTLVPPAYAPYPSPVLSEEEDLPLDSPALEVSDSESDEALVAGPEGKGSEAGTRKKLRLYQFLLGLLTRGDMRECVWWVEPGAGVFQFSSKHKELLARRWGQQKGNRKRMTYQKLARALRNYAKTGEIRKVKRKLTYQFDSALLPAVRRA
# In short: as §1
# ELK3 = molecular target: T6, ELK3 (Homo sapiens, UniProt P41970 1-407); details: protein: recombinant; tags: N-terminal GST; dsDNA, one strand shown
# T6 sequence: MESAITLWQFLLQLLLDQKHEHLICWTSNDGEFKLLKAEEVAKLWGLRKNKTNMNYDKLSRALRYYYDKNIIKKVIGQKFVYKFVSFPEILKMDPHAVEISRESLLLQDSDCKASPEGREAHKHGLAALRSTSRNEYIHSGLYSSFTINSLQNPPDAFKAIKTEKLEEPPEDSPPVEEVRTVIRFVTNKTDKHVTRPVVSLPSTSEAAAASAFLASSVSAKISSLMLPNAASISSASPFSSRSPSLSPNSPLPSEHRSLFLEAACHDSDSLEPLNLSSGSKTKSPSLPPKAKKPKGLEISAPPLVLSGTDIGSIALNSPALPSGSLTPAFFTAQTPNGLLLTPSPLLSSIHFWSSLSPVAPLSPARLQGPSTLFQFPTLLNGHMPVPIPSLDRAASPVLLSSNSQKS
# In short: as §1
# FEV = molecular target: T7, FEV (Homo sapiens, UniProt Q99581 1-238); details: protein: recombinant; tags: N-terminal GST; dsDNA, one strand shown
# T7 sequence: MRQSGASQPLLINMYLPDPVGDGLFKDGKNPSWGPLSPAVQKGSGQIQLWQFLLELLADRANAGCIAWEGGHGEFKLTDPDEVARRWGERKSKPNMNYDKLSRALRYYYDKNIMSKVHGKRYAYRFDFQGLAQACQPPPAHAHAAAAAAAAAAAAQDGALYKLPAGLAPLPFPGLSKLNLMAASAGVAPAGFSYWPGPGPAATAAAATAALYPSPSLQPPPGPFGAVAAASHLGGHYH
# In short: as §1
# ETV5 = ETV5 (Homo sapiens, UniProt P41161 1-510); details: protein: recombinant; tags: N-terminal GST; dsDNA, one strand shown
# Chain of ETV5 (P41161 whole entry): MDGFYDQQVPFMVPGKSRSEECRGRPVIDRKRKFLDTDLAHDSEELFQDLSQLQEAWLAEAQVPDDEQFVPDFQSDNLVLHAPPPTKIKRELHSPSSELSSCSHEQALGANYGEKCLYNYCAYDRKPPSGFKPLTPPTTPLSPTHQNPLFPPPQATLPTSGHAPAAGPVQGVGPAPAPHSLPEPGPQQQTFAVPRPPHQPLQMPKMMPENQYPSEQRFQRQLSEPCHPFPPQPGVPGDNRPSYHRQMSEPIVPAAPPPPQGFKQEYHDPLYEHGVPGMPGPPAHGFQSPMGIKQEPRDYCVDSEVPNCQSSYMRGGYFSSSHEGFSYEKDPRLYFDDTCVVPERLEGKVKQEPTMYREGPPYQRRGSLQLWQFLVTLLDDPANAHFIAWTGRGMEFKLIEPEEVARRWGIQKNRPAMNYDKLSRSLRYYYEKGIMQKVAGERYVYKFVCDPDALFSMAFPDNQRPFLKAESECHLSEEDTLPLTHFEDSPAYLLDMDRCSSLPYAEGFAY
# In short: as §1
# HSF1 = HSF1 (Homo sapiens, UniProt Q00613 1-529); details: protein: recombinant; tags: N-terminal GST; chain copies: 3; dsDNA, one strand shown
# Chain of HSF1 (Q00613 whole entry): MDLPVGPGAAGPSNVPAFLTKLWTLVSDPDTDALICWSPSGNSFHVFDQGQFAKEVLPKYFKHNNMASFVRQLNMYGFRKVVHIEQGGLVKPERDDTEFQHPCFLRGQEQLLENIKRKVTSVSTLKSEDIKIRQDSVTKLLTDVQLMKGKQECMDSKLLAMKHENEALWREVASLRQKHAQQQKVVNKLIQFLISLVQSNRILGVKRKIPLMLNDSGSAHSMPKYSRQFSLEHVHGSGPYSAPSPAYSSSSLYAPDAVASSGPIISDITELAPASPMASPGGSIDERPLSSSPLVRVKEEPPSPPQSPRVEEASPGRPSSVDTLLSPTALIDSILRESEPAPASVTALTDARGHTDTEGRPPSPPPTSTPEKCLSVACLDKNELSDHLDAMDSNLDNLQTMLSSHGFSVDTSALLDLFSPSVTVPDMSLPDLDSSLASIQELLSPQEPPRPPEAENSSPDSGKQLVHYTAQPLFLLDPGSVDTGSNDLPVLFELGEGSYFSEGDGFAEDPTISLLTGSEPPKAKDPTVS
# In short: as §1
# SPIC = molecular target: T8, SPIC (Homo sapiens, UniProt Q8N5J4 1-248); details: protein: recombinant; tags: N-terminal GST; dsDNA, one strand shown
# T8 sequence: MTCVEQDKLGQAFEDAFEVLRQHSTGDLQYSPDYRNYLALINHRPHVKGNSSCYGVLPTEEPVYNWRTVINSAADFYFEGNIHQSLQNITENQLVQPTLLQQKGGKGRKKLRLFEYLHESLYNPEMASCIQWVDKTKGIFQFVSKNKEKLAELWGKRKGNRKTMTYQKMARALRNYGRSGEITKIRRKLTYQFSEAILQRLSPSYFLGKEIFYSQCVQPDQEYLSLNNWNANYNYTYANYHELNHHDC
# In short: as §1
# ELF4 = ELF4 (Homo sapiens, UniProt Q99607 1-663); details: protein: recombinant; tags: N-terminal GST; dsDNA, one strand shown
# Chain of ELF4 (Q99607 whole entry): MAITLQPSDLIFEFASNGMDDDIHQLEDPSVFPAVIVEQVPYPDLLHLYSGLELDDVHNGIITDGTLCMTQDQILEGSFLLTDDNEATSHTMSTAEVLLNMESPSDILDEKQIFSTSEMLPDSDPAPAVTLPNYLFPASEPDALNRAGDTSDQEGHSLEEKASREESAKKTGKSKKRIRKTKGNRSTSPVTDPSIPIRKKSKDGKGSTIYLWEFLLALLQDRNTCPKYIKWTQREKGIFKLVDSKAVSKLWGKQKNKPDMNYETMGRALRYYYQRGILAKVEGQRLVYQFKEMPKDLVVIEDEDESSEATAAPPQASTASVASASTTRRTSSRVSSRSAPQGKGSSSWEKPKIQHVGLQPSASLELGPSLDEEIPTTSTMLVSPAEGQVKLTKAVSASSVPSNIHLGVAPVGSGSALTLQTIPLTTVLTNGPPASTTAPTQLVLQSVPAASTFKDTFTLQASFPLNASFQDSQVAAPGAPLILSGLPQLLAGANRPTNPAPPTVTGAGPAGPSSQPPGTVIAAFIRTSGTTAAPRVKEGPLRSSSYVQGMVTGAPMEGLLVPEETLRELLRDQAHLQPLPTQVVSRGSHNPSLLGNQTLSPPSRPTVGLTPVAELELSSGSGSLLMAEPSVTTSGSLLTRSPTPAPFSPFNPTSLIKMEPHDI
# In short: as §1
# ELK4 = molecular target: T9, ELK4 (Homo sapiens, UniProt P28324-2 1-405); details: protein: recombinant; tags: N-terminal GST; dsDNA, one strand shown
# T9 sequence: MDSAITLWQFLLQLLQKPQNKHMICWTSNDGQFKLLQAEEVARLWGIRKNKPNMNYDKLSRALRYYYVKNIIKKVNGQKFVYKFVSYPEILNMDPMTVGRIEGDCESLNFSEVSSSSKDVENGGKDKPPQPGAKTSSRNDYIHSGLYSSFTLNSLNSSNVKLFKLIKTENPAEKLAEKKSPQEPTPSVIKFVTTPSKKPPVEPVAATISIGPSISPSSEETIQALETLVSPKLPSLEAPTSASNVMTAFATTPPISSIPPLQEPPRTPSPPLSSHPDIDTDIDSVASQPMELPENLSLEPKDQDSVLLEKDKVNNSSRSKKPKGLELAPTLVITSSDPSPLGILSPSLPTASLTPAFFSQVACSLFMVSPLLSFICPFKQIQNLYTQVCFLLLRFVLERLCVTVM
# In short: as §1
# ETV2 = molecular target: T10, ETV2 (Homo sapiens, UniProt O00321 1-342); details: protein: recombinant; tags: N-terminal GST; dsDNA, one strand shown
# T10 sequence: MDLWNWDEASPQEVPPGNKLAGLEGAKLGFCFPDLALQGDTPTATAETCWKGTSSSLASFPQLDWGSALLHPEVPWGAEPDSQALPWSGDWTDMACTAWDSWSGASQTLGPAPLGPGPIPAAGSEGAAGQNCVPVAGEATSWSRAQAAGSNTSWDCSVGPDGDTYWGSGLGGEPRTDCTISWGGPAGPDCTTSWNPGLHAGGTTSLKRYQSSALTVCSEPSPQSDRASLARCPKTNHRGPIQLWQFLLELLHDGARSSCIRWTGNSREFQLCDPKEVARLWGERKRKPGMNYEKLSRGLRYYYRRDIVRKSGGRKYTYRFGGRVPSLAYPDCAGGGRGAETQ
# In short: as §1
# ELF3 = molecular target: T11, ELF3 (Homo sapiens, UniProt P78545 1-371); details: protein: recombinant; tags: N-terminal GST; dsDNA, one strand shown
# T11 sequence: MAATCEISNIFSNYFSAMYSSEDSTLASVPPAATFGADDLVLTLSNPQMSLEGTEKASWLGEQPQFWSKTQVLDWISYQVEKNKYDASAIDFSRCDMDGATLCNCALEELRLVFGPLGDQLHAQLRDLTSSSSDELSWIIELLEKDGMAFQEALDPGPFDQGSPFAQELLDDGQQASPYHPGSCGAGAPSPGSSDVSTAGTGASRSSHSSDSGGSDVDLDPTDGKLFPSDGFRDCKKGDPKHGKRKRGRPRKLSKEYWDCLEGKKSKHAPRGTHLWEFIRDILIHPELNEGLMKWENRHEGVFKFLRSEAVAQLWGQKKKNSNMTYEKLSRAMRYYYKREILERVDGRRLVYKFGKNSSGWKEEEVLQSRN
# In short: as §1
# ETV1 = ETV1 (Homo sapiens, UniProt P50549 1-477); details: protein: recombinant; tags: N-terminal GST; dsDNA, one strand shown
# Chain of ETV1 (P50549 whole entry): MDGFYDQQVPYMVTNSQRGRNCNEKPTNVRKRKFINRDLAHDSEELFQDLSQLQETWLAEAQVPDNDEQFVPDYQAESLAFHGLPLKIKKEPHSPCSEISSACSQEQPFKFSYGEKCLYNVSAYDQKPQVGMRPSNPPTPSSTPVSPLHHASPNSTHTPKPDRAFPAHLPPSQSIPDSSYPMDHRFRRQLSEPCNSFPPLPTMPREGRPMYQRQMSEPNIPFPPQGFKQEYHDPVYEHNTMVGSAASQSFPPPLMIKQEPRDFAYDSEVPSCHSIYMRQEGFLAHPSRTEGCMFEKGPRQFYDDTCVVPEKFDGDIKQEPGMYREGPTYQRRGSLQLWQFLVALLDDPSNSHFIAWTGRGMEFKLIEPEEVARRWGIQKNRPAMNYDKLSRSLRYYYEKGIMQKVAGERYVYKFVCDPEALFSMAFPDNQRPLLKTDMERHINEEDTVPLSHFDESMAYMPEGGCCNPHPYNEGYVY
# In short: as §1
sequence,measurement,setting,value
ACTCAC,binding signal,FLI1,"1.22 fold enrichment (6-mer frequency, TF over GST control)"
same,binding signal,ELK1,"1.31 fold enrichment (6-mer frequency, TF over GST control)"
same,binding signal,GABPA,"1.27 fold enrichment (6-mer frequency, TF over GST control)"
same,binding signal,ERG,"1.17 fold enrichment (6-mer frequency, TF over GST control)"
same,binding signal,ELF1,"1.18 fold enrichment (6-mer frequency, TF over GST control)"
same,binding signal,EHF,"1.24 fold enrichment (6-mer frequency, TF over GST control)"
same,binding signal,SPI1,"1.23 fold enrichment (6-mer frequency, TF over GST control)"
same,binding signal,SPIB,"1.44 fold enrichment (6-mer frequency, TF over GST control)"
same,binding signal,ELK3,"1.35 fold enrichment (6-mer frequency, TF over GST control)"
same,binding signal,FEV,"1.24 fold enrichment (6-mer frequency, TF over GST control)"
same,binding signal,ETV5,"1.18 fold enrichment (6-mer frequency, TF over GST control)"
same,binding signal,HSF1,"1.07 fold enrichment (6-mer frequency, TF over GST control)"
same,binding signal,SPIC,"1.25 fold enrichment (6-mer frequency, TF over GST control)"
same,binding signal,ELF4,"1.24 fold enrichment (6-mer frequency, TF over GST control)"
same,binding signal,ELK4,"1.18 fold enrichment (6-mer frequency, TF over GST control)"
same,binding signal,ETV2,"1.24 fold enrichment (6-mer frequency, TF over GST control)"
same,binding signal,ELF3,"1.31 fold enrichment (6-mer frequency, TF over GST control)"
same,binding signal,ETV1,"1.15 fold enrichment (6-mer frequency, TF over GST control)"
